Experimental findings from PubChem BioAssay (Tox21) are described below.

The target in assay [1] is Cytochrome P450 2D6 (Homo sapiens) (UniProt P10635). Nature of the assay: Cytochrome P450 Family 2 Subfamily D Member 6 (CYP2D6) small molecule antagonists: luciferase reporter qHTS assay (AID 1671196). Note: nearly all actives have a fitted effect of over 50% in size. A digest of the protocol: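 Each well received CYP2D6 with its proluciferin substrate and chemical, sat 10 min, then got NADPH regeneration solution for 1 h at room temperature. Luminescence in RLU served as the activity measure.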

For assay [2], the target named is Cytochrome P450 2C19 (Homo sapiens) (UniProt P33261). As to the kind of experiment: Cytochrome P450 Family 2 Subfamily C Member 19 (CYP2C19) small molecule antagonists: luciferase reporter qHTS assay (AID 1671197). Note: nearly all actives have a fitted effect of over 65% in size. The method, boiled down:
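P450-Glo CYP2C19 screening system; proluciferin substrate; DMSO compound stocks; 10 min RT preincubation; NADPH regeneration, 1 h at 37C; luciferin detection reagent, 20 min RT; luminescence as RLU.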
Background: A reporter such as luciferase makes a cellular process visible.

For assay [3], the target named is Cytochrome P450 2C9 (Homo sapiens) (UniProt P11712). As to the kind of experiment: Cytochrome P450 Family 2 Subfamily C Member 9 (CYP2C9) small molecule antagonists: luciferase reporter qHTS assay (AID 1671198). Note: nearly all actives have a fitted effect of over 50% in size. A digest of the protocol:
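P450-Glo proluciferin substrate with CYP2C9 enzyme; 10 min RT preincubation, then NADPH regeneration 1 h at 37C; luciferin detection reagent 20 min RT, luminescence in relative luminescence units.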

The target in assay [4] is Cytochrome P450 1A2 (Homo sapiens) (UniProt P05177). Nature of the assay: Cytochrome P450 Family 1 Subfamily A Member 2 (CYP1A2) small molecule antagonists: luciferase reporter qHTS assay (AID 1671199). Note: nearly all actives have a fitted effect of over 50% in size. A digest of the protocol:
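Enzymatic CYP1A2 assay, human, luminescent: 10 min compound–enzyme–substrate preincubation, 1 h NADPH-dependent turnover, 20 min detection step, room temperature throughout. Reduced light indicates lower CYP1A2 activity.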

In assay [5] the target is Voltage-gated inwardly rectifying potassium channel KCNH2 (Homo sapiens) (UniProt Q12809). As to the kind of experiment: Human Ether-a-go-go-Related Gene (hERG) channel small molecule antagonists: fluorescence cell-based qHTS assay (AID 1671200). Note: nearly all actives have a fitted effect of over 50% in size. A digest of the protocol: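 Fluorescence at 540 nm emission (480 nm excitation) was recorded kinetically for 2 min at 1-second intervals once the thallium-containing stimulus reached cells previously loaded with FluxOR II dye.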
A general note: hERG is a cardiac potassium channel; its block is linked to QT prolongation.

In assay [6] the target is Cytochrome P450 3A4 (Homo sapiens) (UniProt P08684). Nature of the assay: Cytochrome P450 Family 3 Subfamily A Member 4 (CYP3A4) small molecule antagonists: luciferase reporter qHTS assay (AID 1671201). Note: nearly all actives have a fitted effect of over 50% in size. A digest of the protocol:
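qHTS, 1536-well. CYP3A4 + proluciferin substrate, cpd 10 min RT → NADPH regen 1 h RT → detection reagent 20 min → luminescence (RLU). Ketoconazole positive control.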

Results filed as inconclusive are left out. Activity calls are given as the source filed them. Calls come from the whole dose curve; as a rule, active = well fitted curve in the direction sought with a large enough effect in the repeat runs; inconclusive = weak or mixed curves; inactive = no such curve, though single readings can be large; an effect the other way counts as inactive or inconclusive.
Potency is the fitted concentration of half-maximal effect.

Cytochrome P450 2C19 (Homo sapiens), sequence (P33261 whole entry, looked up): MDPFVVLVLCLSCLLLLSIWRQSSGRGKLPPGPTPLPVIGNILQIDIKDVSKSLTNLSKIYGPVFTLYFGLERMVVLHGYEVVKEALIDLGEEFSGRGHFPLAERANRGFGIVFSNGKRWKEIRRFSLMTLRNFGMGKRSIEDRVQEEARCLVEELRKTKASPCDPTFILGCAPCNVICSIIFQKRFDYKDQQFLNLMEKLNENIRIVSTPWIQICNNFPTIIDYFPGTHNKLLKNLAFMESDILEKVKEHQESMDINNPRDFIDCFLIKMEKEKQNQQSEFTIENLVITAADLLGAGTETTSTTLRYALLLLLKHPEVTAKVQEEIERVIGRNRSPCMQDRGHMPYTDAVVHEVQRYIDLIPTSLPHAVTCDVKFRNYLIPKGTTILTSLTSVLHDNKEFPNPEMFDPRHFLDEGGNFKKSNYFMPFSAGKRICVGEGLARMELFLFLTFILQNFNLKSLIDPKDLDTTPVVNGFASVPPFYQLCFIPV
Cytochrome P450 1A2 (Homo sapiens), sequence (P05177 whole entry, looked up): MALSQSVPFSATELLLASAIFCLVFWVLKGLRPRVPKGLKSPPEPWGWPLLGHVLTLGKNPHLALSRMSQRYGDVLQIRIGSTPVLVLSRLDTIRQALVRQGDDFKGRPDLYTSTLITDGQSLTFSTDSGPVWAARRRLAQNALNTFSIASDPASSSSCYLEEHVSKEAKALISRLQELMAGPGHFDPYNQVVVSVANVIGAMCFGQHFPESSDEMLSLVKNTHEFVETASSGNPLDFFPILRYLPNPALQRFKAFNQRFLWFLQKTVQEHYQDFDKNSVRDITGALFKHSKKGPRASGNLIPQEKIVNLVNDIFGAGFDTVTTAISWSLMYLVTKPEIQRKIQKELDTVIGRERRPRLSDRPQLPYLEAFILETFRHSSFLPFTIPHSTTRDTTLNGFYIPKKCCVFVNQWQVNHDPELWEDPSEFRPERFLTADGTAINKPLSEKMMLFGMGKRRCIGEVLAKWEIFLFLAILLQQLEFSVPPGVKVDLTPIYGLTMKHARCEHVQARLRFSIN
Cytochrome P450 2C9 (Homo sapiens), sequence (P11712 whole entry, looked up): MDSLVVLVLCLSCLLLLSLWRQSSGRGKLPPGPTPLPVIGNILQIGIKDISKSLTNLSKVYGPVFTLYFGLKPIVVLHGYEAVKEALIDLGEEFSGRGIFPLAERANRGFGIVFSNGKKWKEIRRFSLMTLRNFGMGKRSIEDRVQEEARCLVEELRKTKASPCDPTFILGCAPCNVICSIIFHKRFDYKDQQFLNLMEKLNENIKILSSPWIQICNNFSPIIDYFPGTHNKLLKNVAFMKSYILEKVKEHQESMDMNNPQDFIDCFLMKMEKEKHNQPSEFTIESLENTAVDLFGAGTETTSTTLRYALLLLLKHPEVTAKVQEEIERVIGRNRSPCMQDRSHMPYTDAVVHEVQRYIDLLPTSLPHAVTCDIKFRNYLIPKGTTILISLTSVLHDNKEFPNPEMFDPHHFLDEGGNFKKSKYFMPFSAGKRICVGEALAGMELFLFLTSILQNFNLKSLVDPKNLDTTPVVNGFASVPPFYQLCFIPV
Voltage-gated inwardly rectifying potassium channel KCNH2 (Homo sapiens), sequence (Q12809 whole entry, looked up): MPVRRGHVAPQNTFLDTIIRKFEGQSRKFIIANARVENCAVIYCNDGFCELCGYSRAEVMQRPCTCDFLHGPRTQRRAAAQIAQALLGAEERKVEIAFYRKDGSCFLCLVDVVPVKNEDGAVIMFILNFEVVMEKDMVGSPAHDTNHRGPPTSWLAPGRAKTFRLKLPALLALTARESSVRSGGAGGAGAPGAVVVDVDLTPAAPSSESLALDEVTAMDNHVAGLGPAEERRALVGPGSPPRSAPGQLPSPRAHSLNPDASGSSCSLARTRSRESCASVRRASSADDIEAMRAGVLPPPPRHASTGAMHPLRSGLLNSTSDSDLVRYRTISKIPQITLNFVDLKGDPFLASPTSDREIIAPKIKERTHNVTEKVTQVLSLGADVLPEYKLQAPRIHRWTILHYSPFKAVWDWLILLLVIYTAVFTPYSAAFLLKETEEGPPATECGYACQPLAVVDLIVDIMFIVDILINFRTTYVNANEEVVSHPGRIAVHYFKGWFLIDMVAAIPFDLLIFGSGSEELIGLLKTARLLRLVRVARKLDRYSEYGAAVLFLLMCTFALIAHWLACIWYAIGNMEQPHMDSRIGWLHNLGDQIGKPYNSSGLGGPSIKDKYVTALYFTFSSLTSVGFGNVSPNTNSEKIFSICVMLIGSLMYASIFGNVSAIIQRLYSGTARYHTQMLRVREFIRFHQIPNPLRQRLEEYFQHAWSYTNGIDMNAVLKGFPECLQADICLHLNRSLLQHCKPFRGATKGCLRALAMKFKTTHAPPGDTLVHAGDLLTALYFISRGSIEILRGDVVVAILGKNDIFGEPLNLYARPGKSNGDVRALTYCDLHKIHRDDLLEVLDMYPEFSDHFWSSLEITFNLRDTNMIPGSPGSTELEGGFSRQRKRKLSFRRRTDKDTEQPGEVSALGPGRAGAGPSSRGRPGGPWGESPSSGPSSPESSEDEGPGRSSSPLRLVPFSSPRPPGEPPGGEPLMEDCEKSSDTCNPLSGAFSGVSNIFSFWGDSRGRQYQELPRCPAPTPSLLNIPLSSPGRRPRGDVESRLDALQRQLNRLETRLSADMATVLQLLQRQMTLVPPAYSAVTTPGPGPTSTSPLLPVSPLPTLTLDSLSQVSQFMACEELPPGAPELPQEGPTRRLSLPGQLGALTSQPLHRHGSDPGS
Cytochrome P450 2D6 (Homo sapiens), sequence (P10635 whole entry, looked up): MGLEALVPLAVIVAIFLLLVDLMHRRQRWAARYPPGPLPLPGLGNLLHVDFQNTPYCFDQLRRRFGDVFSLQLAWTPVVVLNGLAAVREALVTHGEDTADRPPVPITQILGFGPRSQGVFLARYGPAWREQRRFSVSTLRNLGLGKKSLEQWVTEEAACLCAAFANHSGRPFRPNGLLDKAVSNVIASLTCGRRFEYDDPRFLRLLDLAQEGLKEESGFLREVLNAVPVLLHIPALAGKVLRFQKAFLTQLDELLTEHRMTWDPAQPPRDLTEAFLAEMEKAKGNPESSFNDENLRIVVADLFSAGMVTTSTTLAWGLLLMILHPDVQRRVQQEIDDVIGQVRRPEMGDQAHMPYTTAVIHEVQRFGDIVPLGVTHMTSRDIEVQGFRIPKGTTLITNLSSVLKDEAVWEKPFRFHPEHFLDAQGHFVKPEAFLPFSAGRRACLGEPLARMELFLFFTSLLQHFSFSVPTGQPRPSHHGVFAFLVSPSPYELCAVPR
Cytochrome P450 3A4 (Homo sapiens), sequence (P08684 whole entry, looked up): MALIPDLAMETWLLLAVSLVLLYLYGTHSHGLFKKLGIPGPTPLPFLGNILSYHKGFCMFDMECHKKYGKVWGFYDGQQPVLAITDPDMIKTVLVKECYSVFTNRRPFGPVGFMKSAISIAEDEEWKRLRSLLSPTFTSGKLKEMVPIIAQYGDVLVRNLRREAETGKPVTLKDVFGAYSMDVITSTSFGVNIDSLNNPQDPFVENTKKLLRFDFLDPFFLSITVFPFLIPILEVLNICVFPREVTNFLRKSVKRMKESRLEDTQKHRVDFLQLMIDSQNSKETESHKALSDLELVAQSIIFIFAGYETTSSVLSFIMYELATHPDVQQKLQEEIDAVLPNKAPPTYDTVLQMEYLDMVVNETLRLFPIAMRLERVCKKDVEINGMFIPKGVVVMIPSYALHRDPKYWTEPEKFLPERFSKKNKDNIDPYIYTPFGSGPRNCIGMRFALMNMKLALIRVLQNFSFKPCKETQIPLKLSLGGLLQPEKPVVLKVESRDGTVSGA

`O=C(O)c1cc(C(=O)O)c(C(=O)O)cc1C(=O)O`: the Potency entry in assay [1], in assay [2], in assay [3], in assay [4] and in assay [5] was “inactive” in each case.

Regarding `O=C(Nc1ccc2c(c1)Cc1ccccc1-2)C(F)(F)F`, the Potency entry in assay [1], in assay [5] and in assay [6] was “inactive” each time. Besides, the Potency in assay [2] was 17.8 µM (active); in assay [3], 5.03 µM (active); in assay [4], 3.56 µM (active).

`CCCCCCOC(=O)c1ccccc1`: the Potency result in assay [1], in assay [2], in assay [3], in assay [5] and in assay [6] was “inactive” throughout. Besides, the Potency in assay [4] is 20 µM (active).

With `CC(COc1ccccc1)NC(C)C(O)c1ccc(O)cc1` (stereo unspecified), the Potency in assay [1] is 0.55 µM (active); in assay [2] it was 8.71 µM (active); in assay [3], 15.5 µM (active); in assay [4], 17.4 µM (active). In assay [5], the Potency entry is “inactive”.

Consider `CCCC(=O)OCCC(C)C`, for which the Potency result in assay [1], in assay [2], in assay [3], in assay [4], in assay [5] and in assay [6] was “inactive” throughout.

Regarding `c1ccc(CN(Cc2ccccc2)Cc2ccccc2)cc1`, the Potency was 7.96 µM (active) in assay [1]; 5.64 µM (active) in assay [2]; 31.7 µM (active) in assay [3]; 20 µM (active) in assay [4]; 24.5 µM (active) in assay [5]. The Potency result in assay [6] is “inactive”.

For the molecule `COc1ccc(/C=C/c2cc(OC)cc(=O)o2)cc1`, the Potency entry in assay [1], in assay [3], in assay [5] and in assay [6] was “inactive” throughout. Further, the Potency in assay [2] was 4.09 µM (active); in assay [4] it was 9.15 µM (active).

Turning to `Cc1cc(C)n(CO)n1`, the Potency result in assay [1], in assay [2], in assay [3], in assay [4], in assay [5] and in assay [6] was “inactive” throughout.

For the molecule `CC(=O)c1cccnc1`, the Potency result in assay [1], in assay [2], in assay [3], in assay [4], in assay [5] and in assay [6] was “inactive” each time.

Consider `COc1ccc(C(=O)c2ccc(C)cc2)c(O)c1`, for which the Potency in assay [1] is 40.4 µM (active); in assay [2], 5.08 µM (active); in assay [3], 22.7 µM (active); in assay [4], 20.2 µM (active). Moreover, in assay [6], the Potency entry was “inactive”.

In the case of `O=c1c2ccccc2oc2ccccc12`, the Potency entry in assay [1], in assay [5] and in assay [6] was “inactive” in each case. In addition, the Potency in assay [2] is 28.3 µM (active); in assay [3], 39.9 µM (active); in assay [4] it was 0.564 µM (active).

For the molecule `Cc1c(Cl)cccc1[N+](=O)[O-]`, the Potency entry in assay [1], in assay [2], in assay [3], in assay [4], in assay [5] and in assay [6] was “inactive” throughout.

Turning to `Nc1ccc(F)cc1F`, the Potency result in assay [1], in assay [2], in assay [3], in assay [4], in assay [5] and in assay [6] was “inactive” throughout.

As for `CC(C)(C)NCC(O)COc1ccc(NC(=O)NC2CCCCC2)cc1` (stereo unspecified), the Potency entry in assay [1], in assay [2], in assay [3], in assay [4], in assay [5] and in assay [6] was “inactive” each time.

As for `COc1ccc(C(=O)Nc2ccccc2)cc1[N+](=O)[O-]`, the Potency was 40.2 µM (active) in assay [1]; 35.9 µM (active) in assay [2]; 35.9 µM (active) in assay [3]; 5.68 µM (active) in assay [4]; 35.9 µM (active) in assay [6]. Moreover, the Potency result in assay [5] was “inactive”.

As to `CCCCCCCCCCCCCCCCC(=O)O`, the Potency entry in assay [1], in assay [2], in assay [3], in assay [4], in assay [5] and in assay [6] was “inactive” in each case.

Regarding `O=C1OC(=O)C2CC=CCC12` (stereo unspecified), the Potency was 35.7 µM (active) in assay [1] and 80 µM (active) in assay [2]. Moreover, the Potency result in assay [3], in assay [4], in assay [5] and in assay [6] was “inactive” each time.

With `CC(C(=O)O)c1ccc2c(c1)Cc1cccnc1O2` (stereo unspecified), the Potency result in assay [1], in assay [2], in assay [3], in assay [4], in assay [5] and in assay [6] was “inactive” each time.

Regarding `C/C=C1\[C@H]2C=C(C)C[C@]1(N)c1ccc(=O)[nH]c1C2`, the Potency result in assay [1], in assay [2], in assay [3], in assay [4], in assay [5] and in assay [6] was “inactive” throughout.

`C[C@H]1C[C@H]2[C@@H]3CCC4=CC(=O)C=C[C@]4(C)[C@@]3(F)[C@@H](O)C[C@]2(C)[C@@]1(O)C(=O)COP(=O)(O)O`: the Potency entry in assay [1], in assay [2], in assay [3], in assay [4], in assay [5] and in assay [6] was “inactive” each time.

For `CC1(C)C(=O)NC(=O)N1CO`, the Potency result in assay [1], in assay [2], in assay [3], in assay [4], in assay [5] and in assay [6] was “inactive” each time.

With `C1=COCCC1`, the Potency entry in assay [1], in assay [2], in assay [3], in assay [4], in assay [5] and in assay [6] was “inactive” throughout.

Regarding `CC1=C(C)C(=O)C(C(CCCCCC(=O)O)c2ccccc2)=C(C)C1=O` (stereo unspecified), the Potency result in assay [1], in assay [4], in assay [5] and in assay [6] was “inactive” each time. In addition, the results for the Potency in assay [2] and in assay [3] were 24.5 µM (active) and 17.4 µM (active), respectively.

Turning to `CC(C)CC(C)(C)C`, the Potency in assay [1] is 36.9 µM (active); in assay [2], 20.8 µM (active); in assay [3], 36.9 µM (active); in assay [4], 7.37 µM (active); in assay [6], 32.9 µM (active). For the same molecule, in assay [5], the Potency result is “inactive”.

For `Clc1nc2ccccc2nc1Cl`, the Potency in assay [1] is 64 µM (active); in assay [4], 5.09 µM (active). Further, the Potency result in assay [2], in assay [3], in assay [5] and in assay [6] was “inactive” throughout.

For the molecule `O=[N+]([O-])c1cccc(I)c1`, the Potency result in assay [1], in assay [2], in assay [3], in assay [5] and in assay [6] was “inactive” throughout. Also, the Potency in assay [4] was 31.6 µM (active).

As for `O=C1CCCN1CCO`, the Potency result in assay [1], in assay [2], in assay [3], in assay [5] and in assay [6] was “inactive” in each case. Moreover, the Potency in assay [4] is 39.9 µM (active).

Turning to `OCCCO`, the Potency result in assay [1], in assay [2], in assay [3], in assay [4], in assay [5] and in assay [6] was “inactive” each time.

Take `C[Si](C)(C)O[Si](C)(C)O[Si](C)(C)C`: the Potency entry in assay [1], in assay [2], in assay [3], in assay [4], in assay [5] and in assay [6] was “inactive” in each case.
